# Test results taken from PubChem BioAssay AID488975 (Johns Hopkins Ion Channel Center, 2010).
# In all, about 310,000 compounds went through this assay and about 2,600 (0.84%) were called active.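 Rule for the calls: active = B-score over 3 SD under the library average, and starting fluorescence ratio not unusually high; inactive = the rest.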 The list comes from a sample in which actives are over-represented; it also holds similar structures and randomly drawn compounds.
# Molecular target: High affinity choline transporter 1 (Homo sapiens) (UniProt Q9GZV3)
# Sequence (Q9GZV3 whole entry, looked up): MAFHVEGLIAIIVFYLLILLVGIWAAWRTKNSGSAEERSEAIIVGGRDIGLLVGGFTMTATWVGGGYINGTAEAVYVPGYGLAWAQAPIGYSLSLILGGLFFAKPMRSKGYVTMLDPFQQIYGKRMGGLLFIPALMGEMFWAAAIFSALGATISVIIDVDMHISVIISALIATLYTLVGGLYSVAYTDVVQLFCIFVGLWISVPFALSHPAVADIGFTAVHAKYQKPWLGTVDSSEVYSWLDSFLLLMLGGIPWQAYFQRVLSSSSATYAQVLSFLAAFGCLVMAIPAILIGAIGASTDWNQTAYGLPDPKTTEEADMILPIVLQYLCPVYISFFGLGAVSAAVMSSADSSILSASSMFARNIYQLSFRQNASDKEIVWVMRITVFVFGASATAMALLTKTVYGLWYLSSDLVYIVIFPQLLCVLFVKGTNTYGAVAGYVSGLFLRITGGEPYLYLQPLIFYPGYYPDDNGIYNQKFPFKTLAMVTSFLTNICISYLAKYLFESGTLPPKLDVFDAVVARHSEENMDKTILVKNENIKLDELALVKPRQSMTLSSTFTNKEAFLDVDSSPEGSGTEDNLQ
# Test: inhibits the human high affinity choline transporter (AID 488975);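 for B-score: choline stimulus applied at its EC90 after an EC20 pre-addition; B-score computed on integrated fluorescence ratio after choline addition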
# Conditions: CHT-expressing cells, membrane potential dye, choline response, at 10 µM; stronger effect = lower value
row,Structure (SMILES),B-score
1,O=S(=O)(Nc1ccc(Cl)cn1)c1cnc(Cl)c(Br)c1,-8.67 (active)
2,C/C(=N\NC(N)=S)c1ccncc1,inactive
3,CCc1ccc(Nc2n[n+](-c3ccccc3)c(-c3cccc(Cl)c3Cl)s2)cc1,inactive
4,CCOc1ccc(S(=O)(=O)N2CCN(C(=S)NCC3CCCO3)CC2)cc1 (centres undefined),inactive
5,COc1ccc(/C=C2\SC(=O)N(CCC(=O)NC3CCS(=O)(=O)C3)C2=O)cc1 (centres undefined),inactive
6,O=C(NCCCn1ccnc1)c1ccccc1F,inactive
7,Cc1ccc(S(=O)(=O)CCC(=O)Nc2nnc(CC(C)C)s2)cc1,inactive
8,Cc1ccc(S(=O)(=O)N2[C@@H](c3cccc(Cl)c3)C(C(=O)O)=CC[C@H]2c2ccc(Cl)c(Cl)c2)cc1,inactive
9,Cc1cc(NS(=O)(=O)c2ccc(NC(=O)c3cccnc3)cc2)nc(C)n1,inactive
10,CN1C(=O)/C(=C/c2ccc(C(=O)NC3CCCC3)cc2)Oc2ccccc21,inactive
11,CC(C)OC(=O)Cn1nc(C(F)(F)F)c2c1CCCC2,inactive
12,COc1ccc(NS(=O)(=O)c2ccc(C)c(C(=O)NCC(c3cccs3)N3CCOCC3)c2)cc1 (centres undefined),inactive
13,Cc1ccc(C(=O)NNC(=O)C(C)Oc2ccc3ccccc3c2)o1 (centres undefined),inactive
14,Cc1ccccc1-n1c(C)cc(/C=N/NC(=O)c2ccc(CN3CCOCC3)cc2)c1C,-9.28 (active)
15,CCCN(CC(=O)Nc1ccccc1OC)C(=O)CCC(=O)c1ccc(F)cc1,inactive
16,CCOC(=O)NC(=O)/C(C#N)=C\c1ccccc1,inactive
17,Cc1ccc(S(=O)(=O)NC(C)C(=O)NCc2ccc(Cl)cc2)cc1 (centres undefined),inactive
18,COc1ccc(C(C#N)(CC(=O)O)c2cnccn2)cc1OC (centres undefined),inactive
19,CCC(C(=O)N1CCOCC1)n1c(C(=O)OC)cc2occc21 (centres undefined),-6.51 (active)
20,COc1ccc(-c2nn(-c3ccccc3)cc2/C=C\C(=O)N2CCOCC2)cc1[N+](=O)[O-],inactive
21,C/C(CCc1ccccc1)=N\NC(=O)c1ccc(CN2CCOCC2)cc1,inactive
22,COC(=O)c1ccccc1NC(=O)CSc1nc2c(c(=O)[nH]1)CCC2,inactive

row,Structure (SMILES),B-score
1,CCOC(=O)N1CCN(CC(=O)c2c(C)[nH]c3ccccc23)CC1,inactive
2,COc1ccc(NC(=O)CSc2nc(N)c(-c3ccccc3)c(=O)[nH]2)cc1,inactive
3,CN(C)c1ccc(Nc2c3c4c(cccc4n(C)c2=O)C(=O)c2ccccc2-3)cc1,-9.73 (active)
4,Cc1sc2nc(CSCC(=O)NC3CCCCC3)[nH]c(=O)c2c1C,inactive
5,COC(=O)CN1C(C)=Nc2ccc(Br)cc2C1c1ccccc1 (centres undefined),-5.31 (active)
6,CC(C)n1c(=S)[nH]c2cc(C(F)(F)F)ccc21,-8.94 (active)
7,CC1CCC(CN2CCN=C2N(C)C)CC1 (centres undefined),inactive
8,CCN(CC)CCn1c2c(c(SCC(=O)Nc3nc4ccccc4s3)nc1=O)CCCC2,inactive
9,Cc1ccc(Cn2ccc(NC(=O)c3cc(C(C)C)on3)n2)cc1,inactive
10,OC1CN=C2Sc3ccccc3N2C1 (centres undefined),-5.4 (active)
11,COc1ccc(NS(=O)(=O)c2ccc(C)c(C(=O)N(C)Cc3ccc(OC)cc3OC)c2)cc1,inactive
12,COc1ccc(C(=O)O)cc1S(=O)(=O)NCc1cccnc1,inactive
13,CCC(C)NC(=O)Cn1nc(C(F)(F)F)c2c1CCC2 (centres undefined),inactive
14,Cc1sc2c(c1C)c(=O)n(-c1ccccc1)c(=O)n2CC(=O)NCC1CCCO1 (centres undefined),inactive
15,O=C(c1ccncc1)N1CCN(S(=O)(=O)c2cc(C(F)(F)F)cc(C(F)(F)F)c2)CC1,inactive
16,O=C1N[C@@H](Cc2ccccc2)C(=O)N2[C@H]1C[C@]1(Br)c3ccccc3N(S(=O)(=O)c3ccccc3)[C@H]21,inactive
17,Cc1ccc(C(=O)NNC(=O)c2ccncc2)cc1S(=O)(=O)N1CCCCC1,inactive
18,COc1ccc(C2=NN(C(=O)CSc3nc(=O)n4ccc(C)cc4n3)C(c3ccc(C)cc3)C2)cc1 (centres undefined),inactive
19,O=C(CCN1CCN(C/C=C/c2ccccc2)CC1)Nc1cccc(F)c1,inactive
20,CCCCCCSc1ccc([C@@H]2[C@@H]3C(=O)N(CC)C(=O)[C@@H]3[C@]3(C(=O)OC)CCCCN23)cc1OC,inactive
21,CCOC(=O)C1(CCOC)CCN(Cc2cc3ccccc3s2)CC1,inactive
22,O=S(=O)(Cc1cc(Cl)nc(-c2cccnc2)n1)c1ccccc1,-6.86 (active)

row,Structure (SMILES),B-score
1,O=S(=O)(c1ccccc1)N1CCC(c2ccccc2)CC1,inactive
2,CCN1CCN(c2ccc(S(=O)(=O)N3CCCCC3)cc2NC(=O)c2cccc(NC(C)=O)c2)CC1,inactive
3,CCCCCCc1cc2cc(-c3nnc(-c4ccccc4)o3)c(=O)oc2cc1O,inactive
4,CC1CN(C(=O)c2cc(COc3c(F)cccc3F)on2)CCN1C (centres undefined),inactive
5,CC(C)(C)C(=O)/C(C#N)=C/c1ccc(O)cc1,-5.45 (active)
6,COC(=O)CN1C(=S)N(c2ccccc2)C(=O)C1CC(=O)Nc1ccc(Cl)cc1 (centres undefined),inactive
7,Cc1ccc(C(=O)Nc2ccc3c(c2)OCO3)cc1S(=O)(=O)N1CCCCC1,inactive
8,Cc1c(NC(=O)C(C)OC(=O)c2c3c(nc4ccccc24)CCC(C)C3)c(=O)n(-c2ccccc2)n1C (centres undefined),inactive
9,CCN(C(=O)CSc1ncn[nH]1)c1cccc2ccccc12,inactive
10,Cc1cccc(N(C)C(=O)CN2C(=O)COc3ccc(S(=O)(=O)N4CCCCCC4)cc32)c1,-6.38 (active)
11,CCc1ccccc1N1CN(Cc2ccco2)CNC1=S,-5.54 (active)
12,CN1CCN(S(=O)(=O)c2cccc(C(=O)O)c2)CC1,inactive
13,COc1ccc(N(CC(=O)N2CCCCCC2)S(=O)(=O)c2ccccc2)cc1,inactive
14,CC1CCCCN1CCCNC(=O)Cn1ncc2c([nH]c3ccccc32)c1=O (centres undefined),inactive
15,CCc1ccc(C(=O)NNC(=O)C2CCN(c3ncnc4sc(C)c(C)c34)CC2)cc1,inactive
16,COc1ccc(OCCC(=O)c2ccc(OC)cc2)cc1,inactive
17,C=CCn1c(SCc2ccc(C(=O)NCCO)cc2)nc2ccccc2c1=O,-5.96 (active)
18,COc1ccc(C(=O)NC(=S)NNC(=O)CCc2ccccc2)cc1,-5.23 (active)
19,COC(=O)C1=C(C)N(C)C(C)=C(C(=O)OC)C1c1cccc(Br)c1,inactive
20,O=C(NCCCc1ccccc1)C(=O)c1c[nH]c2ccccc12,inactive
